The campaign covered roughly 310,000 compounds. About 3,900 (1.3%) were called active.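 How the source made its calls: active means calcium-response B-score plate-corrected more than 3 library SD below zero, starting fluorescence within 5 deviations, no agonist response on first addition; inactive means the rest.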 The full list was thinned out, with actives kept by preference.
biological target: Mas-related G-protein coupled receptor member X1 (Homo sapiens) (UniProt Q96LB2); experiment: blockade of BAM8-22-evoked MrgX1 calcium response – HEK293 cells, Fluo-4 calcium flux, primary screen (AID 588676); conditions: Fluo-4, BAM8-22 antagonism, at 10 µM; active compounds read low;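 on B-score: peak minus trough fluorescence over baseline after final BAM8-22 challenge near maximal dose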
Sequence (Q96LB2 whole entry, looked up): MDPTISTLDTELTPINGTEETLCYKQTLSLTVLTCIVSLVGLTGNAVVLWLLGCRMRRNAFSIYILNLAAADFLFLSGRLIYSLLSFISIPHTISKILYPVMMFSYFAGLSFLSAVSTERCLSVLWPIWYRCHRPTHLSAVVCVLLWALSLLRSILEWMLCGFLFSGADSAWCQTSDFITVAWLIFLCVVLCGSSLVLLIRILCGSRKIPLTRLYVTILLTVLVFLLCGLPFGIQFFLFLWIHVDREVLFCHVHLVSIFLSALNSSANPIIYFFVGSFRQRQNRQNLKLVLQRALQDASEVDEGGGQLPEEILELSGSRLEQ

B-score, active:
O=C(COC(=O)C1CCN(S(=O)(=O)c2ccc3c(c2)OCCO3)CC1)Nc1ccccc1OC(F)F -5.02, CCOC(=O)c1c(NC(=O)CSc2cn(CC)c3ccccc23)sc2c1CCC2 -6.48, C=CCn1nc(-c2ccccc2)c2c(C)onc2c1=O -6.96, O=c1cc(CSc2ccccn2)nc(N2CCN(c3ccccc3)CC2)[nH]1 -4.82, CC1CCN(S(=O)(=O)c2nnc(NC(=O)COc3ccccc3F)s2)CC1 -4.6, Cc1cc(C)cc(NC(=S)NCCc2c[nH]c3ccccc23)c1 -5.78, COc1cc2c(cc1O)C(SC)=NC(C)(C)C2 -5.85, CC(C)(C)n1c(=O)[nH]c2c(c1=O)CCC2 -7.85, CCN(CC)CC(=O)Nc1nn(-c2ccccc2)nc1C(N)=O -7.03, COc1cccc(CNC(=O)C2CCN(S(=O)(=O)c3cccc4cccnc34)CC2)c1 -4.66, CCc1ccc2nc3sc(C(=O)Nc4nnc(CC)s4)c(N)c3cc2c1 -7.06, CCOC(=O)C1=C(O)CSC1=Nc1cccc(Cl)c1 -5.49, CCC1CCCCN1CCNC(=O)c1[nH]c(C)c(C(C)=O)c1C (stereo not given) -5.1, Cc1ccc(-c2nn(C(C)(C)C)c3ncnc(N)c23)cc1 -4.54, CC(C)NC(=S)Nc1cccc2cnccc12 -4.98, O=C(c1cccs1)C1C(c2ccc(Br)cc2)NC(=S)NC1(O)C(F)(F)F (stereo not given) -6.04, COc1ccc(C(=O)CSc2n[nH]c(N)n2)cc1 -4.92, CN(CC(=O)Nc1ccccc1Cl)C(=O)COc1cccc2c1OC(C)(C)C2 -5.16, Cc1ccc(CNC(=O)CSc2nnc3c(n2)[nH]c2ccc(F)cc23)cc1 -5.01, CCCCC(=O)Nc1ccc2c(c1)C(=O)NC2=O -4.77, CC(C)(C)n1nc2c(c1NC(=O)c1ccc(S(=O)(=O)N3CCCC3)cc1)CS(=O)C2 (stereo not given) -5.73, CCOc1ccccc1NC(=O)CCN1CCN(S(=O)(=O)c2ccc(OC)cc2)CC1 -4.98, CCOc1ccc(C(=O)NC2CCN(S(=O)(=O)CC)CC2)cc1 -5.83

B-score, inactive:
Cc1cc(C)nc(N2CCC(C(=O)Nc3ccc4c(c3)OCCO4)CC2)n1, N#CC1=C(N)Oc2c(ccc3cccnc23)C1c1ccncc1 (stereo not given), C=CCn1c(=NC(=O)c2cccs2)sc2cc(NC(C)=O)ccc21, CCCCCc1nnc(NC(=O)c2ccc(=O)n(C)n2)s1, CC(CCc1ccccc1)NC(=O)c1cnc(Cl)c(Cl)c1 (stereo not given), COC1=C(N2CCOCC2)C(=O)c2ccccc2C1=O, O=c1c(Cl)c(NCc2ccc(F)cc2Cl)cnn1C12CC3CC(CC(C3)C1)C2, Cc1ccc(CCC(=O)Nc2ncc(Cc3cc(Cl)ccc3Cl)s2)o1, CCOC(=O)c1ccc(COC(=O)CCc2nc(-c3ccccc3)c(-c3ccccc3)o2)cc1, COC(=O)c1ccc(COC(=O)c2cnc(Cl)c(Cl)c2)cc1, CC(=O)OCCN(CCCn1c(-c2ccncc2)nc2ccccc21)c1nc(-c2ccc(C)cc2)cs1, COc1ccccc1OCC(=O)Nc1ccccc1C(=O)NC1CC1, O=C(Nc1nc2ccccc2s1)c1ccc2c(c1)OCO2, Cc1ccc(-c2cn(S(=O)(=O)c3cccc([N+](=O)[O-])c3)nc2N)cc1, COc1ccc(Nc2nc(-c3cccnc3)nc3ccccc23)cn1, Cc1cc(OC(C)C(=O)Nc2ccc(S(=O)(=O)Nc3onc(C)c3C)cc2)cc(C)c1Cl (stereo not given), O=C(CSc1nnc(Cc2ccccc2)n1-c1ccccc1)N1CCOCC1, Cc1c(CN2CCCCC2)c(O)n(CCO)c(=O)c1C#N, COc1cc(CC(=O)Nc2nc(-c3ccc(F)c(F)c3)cs2)cc(OC)c1OC, O=C(COC(=O)c1ncc(Cl)c(Cl)c1Cl)NCc1cccs1, CC(OC(=O)CCCOc1ccccc1)C(=O)Nc1ccc(Cl)cn1 (stereo not given), Nc1nc(NCc2ccccc2)n(-c2ccccc2)n1, O=C(Nc1cccnc1Cl)c1cc(-c2ccccc2O)on1, O=[N+]([O-])c1cccc(S(=O)(=O)NCc2ccccn2)c1, COc1ccc([N+](=O)[O-])cc1-c1nc2ccccc2nc1-c1ccccc1, Cc1ccc(C)c(S(=O)(=O)N2CCCOC2CNC(=O)C(=O)NC2CCCCC2)c1 (stereo not given), O=C(/C=C/c1ccc(Cl)cc1Cl)NCc1ccco1, O=C(Cn1c(-c2cscn2)nc2ccccc21)Nc1ccc(Cl)cc1, O=C(C[C@H]1C(=O)N(c2ccc(F)c(F)c2)C[C@@H]1Cc1ccccc1)Nc1ccccc1, CCCCCCCCC(=O)NCCOc1ccccc1, COc1ccc(S(=O)(=O)N2CCC(C(=O)NCCC(=O)NCc3cccc(OC)c3)CC2)cc1, CCOC(=O)Cn1c(O)c(N=NC(=O)CNC(=O)Cc2ccccc2)c2ccccc21, CCSc1nsc(NC(=O)Nc2ccccc2OC)n1, CCOC(=O)N1CCN(C(=O)COc2ccc(Br)cc2)CC1, O=C(NNC1=NCCC1)c1cccc(S(=O)(=O)N2CCCCC2)c1, COc1cccc(-c2cccc(NC(=O)C3CCN(C4CCC4)CC3)c2)c1, O=c1[nH]n2c(=O)c3c([nH]c2c1N=Nc1ccccc1)CCC3, NC(=O)NC(=O)C(OC(=O)CCNS(=O)(=O)c1ccccc1)c1ccccc1 (stereo not given), O=C(O)CCCN1C(=O)c2ccccc2Sc2ncccc21, CN(c1cccc(NC(=O)c2ccc(CN3CCc4ccccc4C3)cc2)c1)S(C)(=O)=O, O=C(O)CN1CCN(C(c2ccccc2)c2ccccc2)CC1, O=C(/C(=C/c1cccc(Cl)c1)c1nc2ccccc2[nH]1)c1ccccc1, Cc1cc(NC(=O)[C@H](C)NC(=O)c2ccco2)ccc1Br, Cc1cccc(C)c1NC1=NC(=S)N(c2ccc(N(C)C)cc2)C1(C)C, COc1ccc(NC(=O)CN(Cc2ccccc2)S(C)(=O)=O)cc1OC, CCc1nn(CC(=O)N2CCN(c3cc(C)ccc3C)CC2)c(=O)c2cc3occc3n12, O=C(NCC(=O)N(Cc1cccs1)C(C(=O)NC1CCCCC1)c1ccco1)c1cccs1 (stereo not given), Cc1cc(C)cc(C(=O)OCC(=O)NCCNC(=O)COC(=O)c2cc(C)cc(C)c2)c1, COCCOC(=O)c1c(C)oc2cc(Br)c(OCC(N)=O)cc12, Cc1coc2c1c(C)cc1oc(=O)c(CC(=O)NCC(=O)N[C@H](C(=O)O)C(C)C)c(C)c12, Cc1ccc(OCc2nc3ccccc3n2C)cc1, CCOc1ccc(C(=O)NCCCN2CCCC2=O)cc1, O=C(CCCN1C(=O)c2ccccc2C1=O)Oc1ccc(Cl)cc1, Cc1occc1C(=O)NC1CCCN(Cc2ccc(CC(C)C)cc2)C1 (stereo not given), CCN(CC)S(=O)(=O)c1ccc(N(C)Cc2cccc(OC)c2OC)nc1, NS(=O)(=O)c1cc(C(=O)OCC(=O)NNC(=O)c2ccccc2)ccc1Cl, NC(=O)CC[C@@H]1NC(=O)[C@@H]2CCCN2C(=O)c2cc([N+](=O)[O-])cc(F)c2NCCC[C@@H](C(N)=O)NC1=O, Cc1ccc(SCc2cc(=O)[nH]c(N3CCCCC3)n2)cc1, CC1=NN(c2cccc(Cl)c2)C(=O)C12CC(C)=C(C)CS2 (stereo not given), Cc1ccc(C(=O)N2CC(=O)Nc3ccc(F)cc3C2c2ccc(F)cc2)cc1 (stereo not given), Fc1ccccc1Cc1ccc(Cl)nn1, OC(c1ccccc1)c1nccn1Cc1ccccc1 (stereo not given), O=C1CCc2cc(S(=O)(=O)Nc3ccc(C(F)(F)F)cc3)cc3c2N1CC3, COc1ccccc1OCCC(=O)OCC(=O)NCc1ccccc1, Cc1cccc(N(CC(=O)Nc2ccc(-c3nc4ccc(C)cc4s3)cc2)S(C)(=O)=O)c1, COc1ccc(-c2[nH]nc(-c3ccccc3)c2-c2nc3ccccc3[nH]2)cc1, O=c1[nH]c(N2CCOCC2)nc2ccccc12, CC1CCC(N2CC(=O)N(Cc3ccc4c(c3)OCO4)C(c3ccc(F)cc3)C2=O)CC1 (stereo not given), COc1ccccc1OCCNc1cc(N2CCOCC2)ccc1[N+](=O)[O-], CC1CCN(Cc2nc(-c3ccc(Cl)cc3)no2)CC1, N#CCC(=O)NC(=O)NCC1CC1, Cc1ccc(CN(CC(=O)NCC2CCCO2)S(=O)(=O)c2ccc(C)cc2)cc1 (stereo not given), O=C(CSCc1ccc(Cl)cc1)N1CCN(Cc2ccc3c(c2)OCO3)CC1, CCCc1cc(=O)oc2c(C)c(OCC(=O)N3CCC(C(=O)O)CC3)ccc12, CC(C)CNC(=O)COC(=O)/C=C/c1ccco1, Cc1no[n+]([O-])c1COc1ccccc1/C=C1\NC(=S)NC1=O, COc1ccc(NC(=O)CCC(=O)N2CCN(S(=O)(=O)c3ccc(C)cc3)CC2)c(OC)c1, COc1ccc(C)cc1NC(=S)N1CCOCC1, CCOC(=O)CSc1nnc(-c2ccc([N+](=O)[O-])cc2)o1, Fc1ccc(-c2ccc(CNCc3ccccn3)o2)cc1Cl, CCOc1ccc(CCNC(=O)Nc2ccccc2)cc1OCC, CCCCCCCCCCCCN1C(=O)CSC1c1cccnc1 (stereo not given), Cc1cccc(OCC(=O)NC(=S)Nc2ccccc2N2CCOCC2)c1, CC1CCC(NC(=O)C2c3ccccc3C(=O)N2Cc2ccc3c(c2)OCO3)CC1 (stereo not given), O=C(O)CN1c2cccc3cccc(c23)S1(=O)=O, COC(=O)c1ccc(NC(=O)CSc2nncn2-c2cccnc2)cc1, COc1cc2c(C(=O)N3CCN(C)CC3)c(CSc3ccccc3)n(C)c2cc1Br, CN1CCN(Cc2c(C(=O)N3CCc4ccccc4C3)nc3ccc(Cl)cn23)CC1, O=C(Nc1ccc(Br)cc1)c1cc(S(=O)(=O)Nc2ccccn2)ccc1Cl, COc1ccc(C2/C(=C(/O)c3ccc4c(c3)CC(C)O4)C(=O)C(=O)N2Cc2ccncc2)cc1 (stereo not given), Cc1c(CCO)c(=O)[nH]n1C(=O)c1c(F)cccc1F, COc1ccc(C(C#N)Nc2ccccc2C)cc1 (stereo not given)
